Reference: PubChem BioAssay (NCI)
This is part of a sample that, as a whole, favours compounds with a hit. Of some 79,000 tested, about 15% had one in any assay. The source made the active and inactive calls. Cut-off read from the data, not from the text of the source: active = growth inhibition above about 70%; inactive = the rest.

Legend:
[1] = NCI Yeast Anticancer Drug Screen. Data for the wt1 strain (AID 149);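 note: 0% = growth of vehicle-treated wt1 cultures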; settings: S. cerevisiae wt1 strain (SPY 50644) growth inhibition, active compounds read high
Procedure, shortened: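 The wt1 strain was treated with compounds, and growth was compared with vehicle-treated cultures to give inhibition.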

[2] = NCI Yeast Anticancer Drug Screen. Data for the rad50EPP+ strain (AID 151);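 note: 0% = growth of vehicle-treated control cultures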; settings: S. cerevisiae rad50 mutant strain, active compounds read high
Procedure, shortened: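 Compounds were applied to the rad50EPP+ yeast strain, which bears a defined DNA repair alteration, and growth inhibition was determined relative to vehicle-treated cultures.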

[3] = NCI Yeast Anticancer Drug Screen. Data for the mgt1 strain (AID 153); settings: S. cerevisiae mgt1 mutant growth inhibition, active compounds read high
Procedure, shortened: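 Strain: mgt1 yeast, one of a set carrying defined DNA damage repair or cell cycle control alterations. Compound-treated growth compared with vehicle.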

[4] = NCI Yeast Anticancer Drug Screen. Data for the rad50 strain (AID 155);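 note: 0% = growth of vehicle-only cultures of the same strain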; settings: S. cerevisiae rad50 strain growth inhibition, active compounds read high
Procedure, shortened: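 Cells are treated with compound, grown, and their growth is then scored against vehicle-only cultures of the same repair-deficient yeast strain.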

[5] = NCI Yeast Anticancer Drug Screen. Data for the mec2-1 strain (AID 157); settings: S. cerevisiae mec2-1 strain, active compounds read high
Procedure, shortened: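 Strain: mec2-1 (DNA repair/cell cycle alteration). Compound exposure, then growth measured; inhibition expressed relative to vehicle.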

[6] = NCI Yeast Anticancer Drug Screen. Data for the rad14 strain (AID 159);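 note: 0% = growth of vehicle-treated control cultures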; settings: S. cerevisiae rad14 strain growth inhibition, active compounds read high
Procedure, shortened: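 Readout: yeast growth inhibition, referenced to vehicle-only cultures. Strain bears a defined alteration in DNA damage repair.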

[7] = NCI Yeast Anticancer Drug Screen. Data for the sgs1 mgt1 strain (AID 161);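 note: 0% = growth of cultures given vehicle only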; settings: S. cerevisiae sgs1 mgt1 strain, active compounds read high
Procedure, shortened: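 Test agents were incubated with a DNA-repair-mutant yeast strain. Growth was then read and compared against vehicle-treated controls.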

[8] = NCI Yeast Anticancer Drug Screen. Data for the CLN2oe strain (AID 163);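 note: 0% = growth of vehicle-only control cultures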; settings: S. cerevisiae CLN2oe strain, active compounds read high
Procedure, shortened: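 Growth of a genetically modified yeast strain is measured after compound exposure and compared with cultures given vehicle alone.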

[9] = NCI Yeast Anticancer Drug Screen. Data for the cln2 rad14 strain (AID 165);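 note: 0% = growth equal to vehicle treated cultures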; settings: S. cerevisiae cln2 rad14 strain, active compounds read high
Procedure, shortened: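 Compounds are applied to the cln2 rad14 yeast strain, and growth is then compared with that of vehicle-treated cultures to give inhibition.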

[10] = NCI Yeast Anticancer Drug Screen. Data for the bub3 strain (AID 167); settings: S. cerevisiae bub3 mutant strain, active compounds read high
Procedure, shortened: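 Part of a panel of yeast mutants defective in DNA damage repair or cell cycle regulation. Each strain is grown with compound, and inhibition is calculated relative to solvent-treated cultures.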

[11] = NCI Yeast Anticancer Drug Screen. Data for the wt2 strain (AID 169);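 note: 0% = growth of vehicle-treated yeast cultures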; settings: S. cerevisiae wt2 strain growth inhibition, active compounds read high
Procedure, shortened: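 This strain belongs to a panel of yeast strains with defined genetic alterations in DNA damage repair or cell cycle control. Compounds are applied, and growth inhibition is measured against vehicle-treated cultures.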

[12] = NCI Yeast Anticancer Drug Screen. Data for the mlh1 strain (AID 171);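 note: 0% = growth of vehicle-treated control cultures of the same strain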; settings: S. cerevisiae mlh1 strain growth inhibition, active compounds read high
Procedure, shortened: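 Growth of the mutant yeast strain after compound exposure, expressed as inhibition relative to vehicle-only controls.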

[13] = NCI Yeast Anticancer Drug Screen. Data for the sgs1 strain (AID 173);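 note: 0% = growth of vehicle-only control cultures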; settings: S. cerevisiae sgs1 mutant, active compounds read high
Procedure, shortened: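 Growth of a yeast strain bearing a defined genetic alteration is measured after compound treatment. Inhibition is expressed relative to vehicle-only controls.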

[14] = NCI Yeast Anticancer Drug Screen. Data for the mlh1 rad18 strain (AID 175); settings: S. cerevisiae mlh1 rad18 strain growth inhibition, active compounds read high
Procedure, shortened: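 Read-out is yeast growth inhibition, calculated against vehicle-only controls. The compound was applied to a strain engineered with DNA damage repair alterations.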

[15] = NCI Yeast Anticancer Drug Screen. Data for the rad18 strain (AID 177); settings: S. cerevisiae rad18 mutant growth inhibition, active compounds read high
Procedure, shortened: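 Growth of the mutant yeast strain after compound exposure, normalised to vehicle-only cultures.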

[16] = NCI Yeast Anticancer Drug Screen. Data for the rad52 strain (AID 147);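 note: 0% = growth of vehicle-treated control cultures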; settings: S. cerevisiae rad52 mutant growth inhibition, active compounds read high
Procedure, shortened: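 Compounds are applied to a genetically defined yeast strain lacking normal DNA damage repair, and inhibition of growth is expressed relative to cultures given vehicle only.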

[17] = at 5.0 µM (retest, dose inferred, filed as 0.5)
[18] = at 50.0 µM (retest, dose inferred, filed as 5.0)

Measured: growth inhibition

COc1cc(O)c(O)c(C(C)(C)C)c1
inactive: [1]; at 1.2 µM -1% | [1]; at 3.7 µM -1% | [1]; at 11.0 µM 4% | [1]; at 33.0 µM 3% | [1]; at 100.0 µM 4% | [2]; at 1.2 µM 12% | [2]; at 3.7 µM 16% | [2]; at 11.0 µM 41% | [2]; at 33.0 µM 53% | [2]; at 100.0 µM 50% | [3]; at 1.2 µM -2% | [3]; at 3.7 µM -2% | [3]; at 11.0 µM 4% | [3]; at 33.0 µM 24% | [3]; at 100.0 µM 12% | [4]; at 1.2 µM 0% | [4]; at 3.7 µM -2% | [4]; [17] 10% | [4]; at 11.0 µM 3% | [4]; at 33.0 µM 6% | [4]; [18] 38% | [4]; at 50.0 µM 63.7% | [4]; at 100.0 µM 12% | [5]; at 1.2 µM -3% | [5]; at 3.7 µM -1% | [5]; [17] 4% | [5]; at 11.0 µM 0% | [5]; at 33.0 µM 5% | [5]; [18] 16% | [5]; at 50.0 µM 59.5% | [5]; at 100.0 µM 18% | [6]; at 1.2 µM -1% | [6]; at 3.7 µM -3% | [6]; at 11.0 µM 5% | [6]; at 33.0 µM 10% | [6]; at 100.0 µM 19% | [7]; [17] 2% | [7]; [18] 50% | [7]; at 50.0 µM 63.8% | [8]; at 1.2 µM -1% | [8]; at 3.7 µM -3% | [8]; at 11.0 µM 3% | [8]; at 33.0 µM -3% | [8]; at 100.0 µM -6% | [9]; [17] -14% | [9]; [18] 18% | [9]; at 50.0 µM 4.65% | [10]; at 1.2 µM -6% | [10]; at 3.7 µM -5% | [10]; [17] 0% | [10]; at 11.0 µM 2% | [10]; at 33.0 µM 7% | [10]; at 50.0 µM 61.1% | [10]; at 100.0 µM 17% | [11]; at 1.2 µM -1% | [11]; at 3.7 µM 0% | [11]; at 11.0 µM 8% | [11]; at 33.0 µM 12% | [11]; at 100.0 µM 17% | [12]; at 1.2 µM 3% | [12]; at 3.7 µM 3% | [12]; at 11.0 µM 9% | [12]; at 33.0 µM 15% | [12]; at 100.0 µM 26% | [13]; at 1.2 µM 1% | [13]; at 3.7 µM 7% | [13]; at 11.0 µM 16% | [13]; at 33.0 µM 8% | [13]; at 100.0 µM 43% | [14]; [17] 20% | [14]; at 50.0 µM 22.9% | [15]; at 1.2 µM 0% | [15]; at 3.7 µM 1% | [15]; at 11.0 µM -17% | [15]; at 33.0 µM 8% | [15]; at 100.0 µM 16%
active: [10]; [18] 82% | [14]; [18] 82%

N#CNC(N)=Nc1cc2ccccc2c2ccccc12
active: [16]; at 11.0 µM 88% | [16]; at 33.0 µM 95% | [16]; at 100.0 µM 92% | [2]; at 33.0 µM 82% | [2]; at 100.0 µM 79% | [3]; at 11.0 µM 71% | [3]; at 33.0 µM 88% | [3]; at 100.0 µM 92% | [4]; at 11.0 µM 90% | [4]; at 33.0 µM 96% | [4]; [18] 97% | [4]; at 50.0 µM 89.5% | [4]; at 100.0 µM 90% | [5]; at 33.0 µM 78% | [5]; [18] 96% | [5]; at 100.0 µM 82% | [6]; at 11.0 µM 85% | [6]; at 33.0 µM 95% | [6]; at 100.0 µM 93% | [7]; [18] 96% | [7]; at 50.0 µM 78.8% | [8]; at 33.0 µM 83% | [8]; at 100.0 µM 84% | [9]; [18] 90% | [9]; at 50.0 µM 91.3% | [10]; at 33.0 µM 87% | [10]; [18] 96% | [10]; at 50.0 µM 92.2% | [10]; at 100.0 µM 93% | [11]; at 33.0 µM 89% | [11]; at 100.0 µM 89% | [12]; at 11.0 µM 78% | [12]; at 33.0 µM 92% | [12]; at 100.0 µM 91% | [13]; at 11.0 µM 87% | [13]; at 33.0 µM 96% | [13]; at 100.0 µM 96% | [14]; [18] 97% | [14]; at 50.0 µM 85.7% | [15]; at 11.0 µM 78% | [15]; at 33.0 µM 94% | [15]; at 100.0 µM 92%
inactive: [16]; at 1.2 µM 34% | [16]; at 3.7 µM 60% | [2]; at 1.2 µM 8% | [2]; at 3.7 µM 16% | [2]; at 11.0 µM 61% | [3]; at 1.2 µM 27% | [3]; at 3.7 µM 40% | [4]; at 1.2 µM 45% | [4]; at 3.7 µM 69% | [4]; [17] 60% | [5]; at 1.2 µM 24% | [5]; at 3.7 µM 32% | [5]; [17] 48% | [5]; at 11.0 µM 58% | [5]; at 50.0 µM 67.1% | [6]; at 1.2 µM 36% | [6]; at 3.7 µM 53% | [7]; [17] 57% | [8]; at 1.2 µM 38% | [8]; at 3.7 µM 46% | [8]; at 11.0 µM 68% | [9]; [17] 55% | [10]; at 1.2 µM 34% | [10]; at 3.7 µM 32% | [10]; [17] 40% | [10]; at 11.0 µM 67% | [11]; at 1.2 µM 17% | [11]; at 3.7 µM 12% | [11]; at 11.0 µM 62% | [12]; at 1.2 µM 31% | [12]; at 3.7 µM 50% | [13]; at 1.2 µM 20% | [13]; at 3.7 µM 58% | [14]; [17] 54% | [15]; at 1.2 µM 21% | [15]; at 3.7 µM 34%

Cc1cccc2c1nc1ccc(Cl)cc1[n+]2C
active: [1]; at 33.0 µM 97% | [1]; at 100.0 µM 96% | [3]; at 33.0 µM 98% | [3]; at 100.0 µM 98% | [4]; at 11.0 µM 84% | [4]; at 33.0 µM 96% | [4]; [18] 96% | [4]; at 50.0 µM 98% | [4]; at 100.0 µM 97% | [5]; at 11.0 µM 85% | [5]; at 33.0 µM 96% | [5]; [18] 96% | [5]; at 50.0 µM 98.8% | [5]; at 100.0 µM 97% | [7]; [18] 97% | [7]; at 50.0 µM 98.8% | [8]; at 11.0 µM 89% | [8]; at 33.0 µM 96% | [8]; at 100.0 µM 95% | [9]; [18] 95% | [9]; at 50.0 µM 96.5% | [10]; at 11.0 µM 82% | [10]; at 33.0 µM 95% | [10]; [18] 94% | [10]; at 50.0 µM 98% | [10]; at 100.0 µM 96% | [11]; at 11.0 µM 92% | [11]; at 33.0 µM 97% | [11]; at 100.0 µM 95% | [12]; at 11.0 µM 82% | [12]; at 33.0 µM 97% | [12]; at 100.0 µM 97% | [14]; [18] 95% | [14]; at 50.0 µM 98.3%
inactive: [1]; at 1.2 µM -1% | [1]; at 3.7 µM 4% | [1]; at 11.0 µM 41% | [3]; at 1.2 µM 0% | [3]; at 3.7 µM 7% | [3]; at 11.0 µM 59% | [4]; at 1.2 µM 2% | [4]; at 3.7 µM 9% | [4]; [17] 11% | [5]; at 1.2 µM 1% | [5]; at 3.7 µM 18% | [5]; [17] 3% | [7]; [17] 26% | [8]; at 1.2 µM -5% | [8]; at 3.7 µM -4% | [9]; [17] 4% | [10]; at 1.2 µM 0% | [10]; at 3.7 µM 10% | [10]; [17] 0% | [11]; at 1.2 µM -2% | [11]; at 3.7 µM 2% | [12]; at 1.2 µM -3% | [12]; at 3.7 µM 7% | [14]; [17] 25% | [15]; at 1.2 µM 25% | [15]; at 3.7 µM 62%
